# PubChem BioAssay (NCATS)
# Inconclusive results are not listed. Entries that show only a call come without a potency. Active and inactive are the calls of the source. Unless noted, calls come from the whole dose curve; as a rule, active = well fitted curve in the direction sought with a large enough effect; inconclusive = small, poorly fitted or top-dose-only effect, or another doubt; inactive = no such curve, though single readings can be large; an effect the other way counts as inactive or inconclusive.
# Legend:
# [1] = P-glycoprotein substrates identified in KB-3-1 adenocarcinoma cell line, qHTS therapeutic library screen (AID 1346986); note: nearly all actives have a fitted effect of over 60% in size
# Procedure, shortened: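 Cells seeded 500/well in DMEM/10% FCS; compounds pinned in dose-response; 72 h incubation; CellTiter-Glo added, 5 min, luminescence. KB-8-5-11 run ±tariquidar to test reversal of P-gp resistance.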
# [2] = P-glycoprotein substrates identified in KB-8-5-11 adenocarcinoma cell line, qHTS therapeutic library screen (AID 1346987); note: nearly all actives have a fitted effect of over 65% in size
# Procedure, shortened: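 Steps: plate 500 KB-8-5-11 cells/well in DMEM + 10% FCS (colchicine removed); pin compounds in dose-response; incubate 72 h, 37 degree C, 5% CO2; add CellTiter-Glo, 5 min; read luminescence.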
# [3] = Primary qHTS for inhibitors of nuclear receptor binding SET domain protein 2 (NSD2) in an isogenic RCH-ACV NSD2 p.E1099K mutant (9B) (AID 1645876); note: nearly all actives have a fitted effect of over 70% in size; note: potency is the fitted concentration of half-maximal effect
# [4] = target: Catechol O-methyltransferase (Homo sapiens) (UniProt P21964); assay: Confirmatory Screen for Target Class Profiling of Small Molecule Inhibitors of Methyltransferases (AID 1745852; calls by dose curve; note: potency is the fitted concentration of half-maximal effect); conditions: MTase-Glo luminescence, SAH detection, recombinant enzyme; measured here: COMT max response; stronger effect = lower value
# [5] = target: Guanidinoacetate N-methyltransferase (Homo sapiens) (UniProt Q14353); assay: as above; conditions: activity change, negative = inhibition: at 57.3 µM (top of the series) unless noted
# [6] = target: Nicotinamide N-methyltransferase (Homo sapiens) (UniProt P40261); assay: as above; conditions: MTase-Glo luminescence, SAH detection, recombinant enzyme; measured here: NNMT max response; stronger effect = lower value
# [7] = target: Phenylethanolamine N-methyltransferase (Homo sapiens) (UniProt P11086); assay: as above; conditions: MTase-Glo luminescence, SAH detection, recombinant enzyme; measured here: PNMT max response; stronger effect = lower value
# [8] = target: Glutathione peroxidase 1 (Homo sapiens) (UniProt P07203); assay: Primary qHTS Assay for Inhibitors of Recombinant Selenoprotein Glutathione Peroxidase 1 (GPX1) (AID 1845191); note: nearly all actives have a fitted effect of over 65% in size
# Procedure, shortened: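 10 nM GPX1 + cpd, 30 min RT; start w/ 1 mM GSH, 0.5 mM cumene hydroperoxide, 0.5 mM NADPH, 100 nM GR, 0.01% BSA; buffer 50 mM Tris-HCl pH 7.5, 2 mM EDTA, 150 mM NaCl; Fl 340/450, 0 & 15 min.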
# [9] = test system: Zika virus NS2B-NS3 protease; assay: Primary screen GU AMC qHTS for Zika virus inhibitors (AID 1347154); note: nearly all actives have a fitted effect of over 70% in size
# Procedure, shortened: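 Fluorogenic AMC-substrate cleavage by noncovalent NS2B-NS3 protease complex (25 nM, pH 8.0 Tris buffer with Tween 20) followed for 15 minutes at room temperature (~20% conversion). Percent inhibition from ex340/em450 signal change, fitted by 4-parameter Hill equation.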
# [10] = Primary qHTS for small molecule stabilizers of the endoplasmic reticulum resident proteome: Secreted ER Calcium Modulated Protein (SERCaMP) assay (AID 1508630)
# Procedure, shortened: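 GLuc-SERCaMP-expressing SH-SY5Y cells, pretreated 16 h with compound, are challenged with thapsigargin to empty ER calcium stores; after 4 h, coelenterazine is added directly to the medium and luminescence is imaged.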
# [11] = Primary qHTS for inhibitors of nuclear receptor binding SET domain protein 2 (NSD2) in an RCH-ACV wild type WT cells (2C) (AID 1645877); note: nearly all actives have a fitted effect of over 70% in size
# [12] = qHTS to identify inhibitors of the type 1 interferon - major histocompatibility complex class I in skeletal muscle: primary screen against the NCATS Mechanism Interrogation Plate v5.0 (MIPE) Libary (AID 1347411); note: nearly all actives have a fitted effect of over 65% in size
# Procedure, shortened: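 Luminescence from HiBiT-tagged endogenous HLA-B*08:01 served as the MHC class I read-out. CRISPR-engineered C25cl48 human myoblasts received 4.0 ng/ml IFN-beta plus compound for 24 hrs, with an 11-point, 1:3 series topping at 46 uM final.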
# [13] = target: Phospholipid hydroperoxide glutathione peroxidase GPX4 (Homo sapiens) (UniProt P36969); assay: Primary qHTS Assay for Inhibitors of Recombinant Selenoprotein Glutathione Peroxidase 4 (GPX4) (AID 1845192); conditions: outcome: dose series up to 50 µM unless noted; note: nearly all actives have a fitted effect of over 65% in size
# Procedure, shortened: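 NADPH consumption, followed by fluorescence at 340/450 nm between 0 and 15 min, reports GPX4 activity via coupled glutathione reductase (100 nM). Enzyme 200 nM was pre-exposed to compound 30 min; 0.5 mM cumene hydroperoxide and 1 mM GSH served as substrates.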
# [14] = qHTS drug screen for cell cycle checkpoint inhibitors in PARPi-resistant BRCA-mutant ovarian cancer cell lines. (AID 1963452; calls by dose curve); conditions: PEO1/OlaR viability, CellTiter-Glo luminescence, 96 h, stronger effect = lower value
# Procedure, shortened: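 PEO1, PEO4 and PEO1/OlaR ovarian cancer cells, 600 per well, exposed 96 h at 37C to a dilution series. Viability read by CellTiter-Glo luminescence, normalized to DMSO and empty wells; activity summarized as Z-AUC.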
# [15] = measured here: PEO1 parental Z-AUC
# Sequence of Glutathione peroxidase 1 (Homo sapiens) (P07203 whole entry, looked up): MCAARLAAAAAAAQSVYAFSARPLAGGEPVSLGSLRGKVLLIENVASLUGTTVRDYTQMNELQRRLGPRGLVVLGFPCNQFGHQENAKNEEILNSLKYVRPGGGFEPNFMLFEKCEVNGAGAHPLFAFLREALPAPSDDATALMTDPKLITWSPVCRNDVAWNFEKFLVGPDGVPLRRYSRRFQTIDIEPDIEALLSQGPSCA
# Sequence of Nicotinamide N-methyltransferase (Homo sapiens) (P40261 whole entry, looked up): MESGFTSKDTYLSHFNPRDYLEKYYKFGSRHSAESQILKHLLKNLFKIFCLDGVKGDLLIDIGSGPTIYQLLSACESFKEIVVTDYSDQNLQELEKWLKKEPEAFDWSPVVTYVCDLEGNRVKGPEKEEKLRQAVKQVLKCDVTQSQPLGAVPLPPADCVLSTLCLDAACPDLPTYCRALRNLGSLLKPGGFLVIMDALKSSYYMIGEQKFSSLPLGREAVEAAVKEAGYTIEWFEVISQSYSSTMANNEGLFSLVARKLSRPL
# Sequence of Phenylethanolamine N-methyltransferase (Homo sapiens) (P11086 whole entry, looked up): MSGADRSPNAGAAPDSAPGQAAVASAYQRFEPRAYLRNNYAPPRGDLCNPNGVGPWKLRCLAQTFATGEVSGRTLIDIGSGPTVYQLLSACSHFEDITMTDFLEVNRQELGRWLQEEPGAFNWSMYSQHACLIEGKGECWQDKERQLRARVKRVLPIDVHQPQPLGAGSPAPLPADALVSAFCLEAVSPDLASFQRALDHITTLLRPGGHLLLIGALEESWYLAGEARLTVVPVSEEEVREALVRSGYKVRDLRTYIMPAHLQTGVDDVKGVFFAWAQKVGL
# Sequence of Catechol O-methyltransferase (Homo sapiens) (P21964 whole entry, looked up): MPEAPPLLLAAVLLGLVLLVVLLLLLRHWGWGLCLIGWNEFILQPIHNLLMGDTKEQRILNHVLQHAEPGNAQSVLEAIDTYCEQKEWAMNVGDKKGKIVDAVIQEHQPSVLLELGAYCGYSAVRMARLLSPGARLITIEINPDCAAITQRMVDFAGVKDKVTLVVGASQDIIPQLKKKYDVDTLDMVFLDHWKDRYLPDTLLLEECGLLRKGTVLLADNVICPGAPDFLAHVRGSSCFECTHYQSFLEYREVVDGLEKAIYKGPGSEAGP
# Sequence of Phospholipid hydroperoxide glutathione peroxidase GPX4 (Homo sapiens) (P36969 whole entry, looked up): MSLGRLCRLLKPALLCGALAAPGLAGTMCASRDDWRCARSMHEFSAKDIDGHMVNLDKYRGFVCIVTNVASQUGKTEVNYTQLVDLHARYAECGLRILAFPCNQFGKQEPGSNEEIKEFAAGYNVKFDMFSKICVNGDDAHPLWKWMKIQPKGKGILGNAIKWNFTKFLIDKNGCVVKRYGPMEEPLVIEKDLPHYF
smiles,measurement,setting,value
c1nc(NCC2CCOC2)c2cc(-c3ccc4c(c3)OCO4)ccc2n1 (stereo unspecified),Potency,[1],inactive
same,Potency,[2],inactive
same,Potency,[3],16.4 µM (active)
same,activity,[4],-39.2%
same,Potency,[5],42.9 µM (active)
same,activity,[6],-29.1%
same,activity,[7],-63.5%
same,Potency,[8],inactive
CCOC(=O)N1CCN(C(=O)Cn2sc3nc(C)cc(C)c3c2=O)CC1,Potency,[1],inactive
same,Potency,[2],inactive
same,Potency,[8],inactive
c1ccc(-c2[nH]ncc2-c2ccnc3ccccc23)nc1,Potency,[1],inactive
same,Potency,[9],inactive
same,Potency,[10],inactive
same,Potency,[3],inactive
same,Potency,[11],inactive
same,Potency,[8],inactive
CNC(=O)c1c(C)oc2cc(Oc3ncnc4cc(OC)c(OC)cc34)ccc12,Potency,[1],inactive
same,Potency,[12],inactive
same,Potency,[11],inactive
same,Potency,[8],inactive
same,Potency,[13],inactive
same,Z-AUC,[14],-0.474 (inactive)
same,Z-AUC,[14]; [15],-0.16
same,Z-AUC,[14]; measured here: PEO4 Z-AUC,-0.205
O=C1NC(=O)C(c2c[nH]c3ccccc23)=C1c1c[nH]c2ccccc12,Potency,[1],inactive
same,Potency,[2],inactive
same,Potency,[3],18.6 µM (active)
same,activity,[4],-38.2%
same,Potency,[5],30.6 µM (active)
same,activity,[6],-39.6%
same,activity,[7],-46.7%
same,Potency,[8],inactive
same,Z-AUC,[14],1.34 (inactive)
same,Z-AUC,[14]; [15],0.607
same,Z-AUC,[14]; measured here: PEO4 Z-AUC,0.134
